# Sampled rows, rich in hits. Any-hit rate of the full collection: about 1.4%.
# MenB inh = inhibitors of Mycobacterium tuberculosis MenB enzyme; 100,000 compounds, 0.43% hits; MenB enzyme assay, absorbance read-out; AID 540299; inhibition, % (test concentration not listed); in the data active means inhibition above about 21%, passing the limit was not always enough
# Target sequence (P9WNP5 whole entry, looked up): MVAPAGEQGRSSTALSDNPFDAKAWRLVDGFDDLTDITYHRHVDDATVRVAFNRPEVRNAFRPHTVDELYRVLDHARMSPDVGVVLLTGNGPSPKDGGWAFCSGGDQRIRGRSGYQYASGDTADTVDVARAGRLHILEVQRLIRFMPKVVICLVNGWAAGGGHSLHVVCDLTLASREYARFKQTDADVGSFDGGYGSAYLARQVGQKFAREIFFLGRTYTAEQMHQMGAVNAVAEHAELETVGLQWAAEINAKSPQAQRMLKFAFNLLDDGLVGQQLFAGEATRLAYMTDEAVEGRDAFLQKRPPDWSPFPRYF
# AID504770 = growth inhibitors of E. coli YBA685 in a screen for V. cholerae RctB (chromosome II replication) inhibitors; E. coli YBA685 rctB-dependent plasmid, OD600 growth, 3 h; hits give low values; AID 504770; 130,000 compounds, 0.27% hits; z-score (test concentration not listed); in the data active means z-score below about -2, passing the limit was not always enough
# PV pol inh = inhibitors of poliovirus RNA polymerase binding and polymerization. P03300. poliovirus polymerase elongation, fluorescence polarization; hits give low values. % elongation, % (compound at 16.7 µg/mL). 150,000 compounds, 0.66% hits. AID 588519; in the data active means % elongation below about 90%
# Mtb MbtI inh = blocks the Mycobacterium tuberculosis siderophore enzyme MbtI; P9WFX0; purified MbtI enzyme, fluorescence intensity read-out; inhibition, % (test concentration not listed); 100,000 compounds, 0.89% hits; AID 493033; in the data active means inhibition mostly above about 56%, no sharp cut-off; inactive means mostly below about 77%
# Active calls of the source: *; / = no result given.
SMILES,MenB inh,AID504770,PV pol inh,Mtb MbtI inh
CCOCC(O)CN (stereo unspecified),-10.3,-0.4,100.0,-4.3
N#CC1=C(N)C(C#N)(C#N)C(C2C=CCCC2)C2CCCC=C12 (stereo unspecified),-16.9,-0.35,101.0,52.5
C=CCOC(=O)c1sc(N2CCCC2=O)c(C(=O)OCC)c1C,2.9,-0.4,102.0,7.9
N/C(=N\OC(=O)c1ccc(Br)o1)c1ccncc1,-0.5,-2.4*,105.0,6.8
COC(=O)Nc1sc2c(c1C(=O)OC)CCC2,-20.9,0.65,101.0,21.0
Cc1cc(N)cc(C(=O)O)c1O,37.4*,1.2,99.0,9.7
CN(C)S(=O)(=O)c1ccc(C(=O)NC2=N/C(=C(/C#N)C(=O)N3CCCCC3)c3ccccc32)cc1,1.7,0.45,100.0,8.3
O=C1CC(Sc2ccc3ccccc3c2)C2COC1O2 (stereo unspecified),-58.9,0.3,84.0*,/
CCN(C(=O)Cn1c(=O)oc2cc(S(=O)(=O)N3CCCC3)ccc21)c1ccccc1,-21.2,-0.35,104.0,-2.0
O=C(c1ccc(N2CCCc3ccccc32)s1)N1CCCC1,-23.2,-2.2*,100.0,127.0
NC(=O)CN1C(=O)C(O)(CC(=O)/C=C\c2ccccc2)c2ccccc21 (stereo unspecified),42.6*,1.35,102.0,22.0
CC1CCCC(C)N1C(=O)COc1ccc(-c2nnco2)cc1 (stereo unspecified),-5.7,0.3,105.0,6.5
O=C(NC1CCCc2ccccc21)c1cc(S(=O)(=O)N2CCCCC2)c[nH]1 (stereo unspecified),-44.3,2,101.0,-6.4
Cc1sc(NC(=O)Cn2nc(C(F)(F)F)cc2C)c(C(N)=O)c1C,2.6,0.05,68.0*,/
CCCCC1(O)CCN(Cc2ccccc2)CC1,/,-0.45,/,/
CCCCC1(O)CC(C)(C)N([O])C(C)(C)C1,43.8*,-0.2,100.0,-9.2
CC(=O)Nc1ccc(C(=O)CSc2nnnn2C(C)C)cc1,-27.9,0.1,102.0,9.6
CCc1nc2ccccc2c(N)c1C,14.1,-0.85,90.0*,/
C=Cc1ccc2c(c1)N(C)C(=C)S2,/,-0.7,104.0,61.7*
CC1COc2c(N3CCN(C)CC3)c(F)cc3c(=O)c(C(=O)OCc4ccccn4)cn1c23 (stereo unspecified),-17.7,-4.55*,100.0,62.9
CCOc1ccc(CCNC(=O)c2cc3c(C)nc4ccccc4c3o2)cc1OCC,-10.8,0.2,99.0,6.8
CCCCOc1ccc(C(=O)Nc2cc(C)ccn2)cc1,-20.9,-0.1,102.0,-5.2
O=c1[nH]c(=S)[nH]c(O)c1-c1ccccc1,-56.4,-0.55,101.0,85.3*
Cc1cc(C)c(C#N)c(SCC(=O)Nc2ccccc2C#N)n1,/,/,103.0,/
C=CCn1cnc2c1c(=O)[nH]c(=O)n2C,-0.5,0,103.0,-0.1
SMILES,MenB inh,AID504770,PV pol inh,Mtb MbtI inh
CCOC(=O)C/C(C)=N/c1ncn(-c2ccc(OC)cc2)c1C(=O)c1ccccc1,-6.5,-0.7,98.0,9.6
COC(=O)CC1C(=O)NCCN1C(=O)CSc1nc2ccccc2c(=O)n1-c1ccc(C)cc1 (stereo unspecified),5.5,2.2,100.0,19.5
c1ccc2[nH]c(CSCCC3CCCCC3)nc2c1,-45.4,0.05,107.0,-12.2
Cc1[nH]n(-c2ccccc2)c(=O)c1C=Nc1ccc(O)cc1,-111.9,0.3,102.0,11.8
O=C(Nc1cccc(C2=NCCN2)c1)Nc1cccc(C2=NCCN2)c1,3.7,0.1,68.0*,/
COc1ccccc1Nc1nn2c(=O)c3ccc(C(=O)NCCCOC(C)C)cc3nc2s1,/,/,110.0,/
Cc1ccc(/C(N)=N\O)n1C,52.0*,1.6,102.0,/
COC(=O)c1c(NC(=S)NCc2ccco2)sc2c1CCC2,-11.0,-0.7,99.0,60.8*
CC(/C=C/c1ccccc1)=N\NC(N)=S,-121.0,-0.45,103.0,91.2*
CCOc1ccc(C(=O)CSc2nnc(-c3ccco3)c(-c3ccco3)n2)cc1NC(=O)CC,61.8*,1.5,100.0,93.9*
Cc1c(N=c2c(=O)c3ccccc3c2=O)c(=O)n(-c2ccccc2)n1C,-43.6,1.8,63.0*,9.0
COc1ccc(NC(=O)c2ccc(NC(=O)CSC3=NCCN3)cc2)cc1,-49.5,-1.35,98.0,84.7
S=c1[nH]nc(COc2ccccc2Cl)n1C1CC1,-18.9,0.65,/,83.8*
O=c1c(=NNc2ccccc2)c(=O)c2ccccc12,-347.5,1.1,98.0,16.2
c1ccc(CSc2ncccn2)cc1,-0.1,1.1,102.0,60.4*

# Screening results (PubChem)
